± gives the standard deviation of the averaged measurements.
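Note: TDF denotes transformed human dermal fibroblasts of mesenchymal origin.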

One experiment deals with HCC1569. Kind of experiment: cell number relative to DMSO (% of DMSO); higher = more cells (less growth inhibition / toxicity). As to conditions: concentration: 10 µM; 24 h. The essentials:
(§1)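 Cells were seeded at 800 per well in 384-well plates with RPMI containing 10% FBS; both HCC1569 and TDF lines were used. Compounds were added at 10 µM for 24 h at 37 °C, in triplicate, before fixation in 3.7% formaldehyde and staining with a rabbit anti-H1.0 antibody, an AlexaFluor 647 secondary and DAPI. H1.0 nuclear intensity or cell number is reported as percent of the plate control using the median of replicates, and HCC1569 values were smoothed for positional effects.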
In turn, `CC(CS)C(=O)N1CCCC1C(=O)O` (stereo not drawn) [Captopril] registered a cell number of 98.4 ± 2.9.
Still for that read-out and setting: then `Cl.Cl.N=C(N)c1ccc(N)cc1` [4-Aminobenzamidine dihydrochloride], with 99.9; and `Nc1ccc(C(=O)O)c(O)c1` [4-Aminosalicylic acid], with 105; and `Cl.Oc1ccc(Nc2nc(-c3ccc(Cl)cc3)cs2)cc1` [Sphingosine Kinase Inhibitor], with 69.3.
As for `CCCCCC=CCC=CCCCCCCCC(N)=O` [Linoleamide], the cell number was determined as 99.8.

The next experiment relates to TDF. The description is as above. As to conditions: concentration: 10 µM; 24 h. In short, it runs like this:
as §1
The molecule `O=C(OC12CC3CC(CC(C3)C1)C2)c1ccc(NCc2cc(O)ccc2O)cc1` [1-adamantyl 4-[(2,5-dihydroxybenzyl)amino]benzoate] gave a cell number of 62.1.
The molecule `N=C(N)N1CCc2ccccc2C1` [Debrisoquin] had a cell number of 102.
Take `CCCCCCCCCCCCCCCCn1cc[n+](Cc2ccccc2)c1C.[I-]`: the cell number amounted to 103.
On the same count and under the same terms, then `CC(=O)N[C@@H](CS)C(N)=O`, with 93.6.
In turn, `C=C1C(=CC=C2CCCC3(C)C2CCC3C(C)CCCC(C)(C)O)CC(O)CC1O` (stereo not drawn) [Calcitriol] displayed a cell number of 100.
`COc1cc2c(Nc3ccc(Br)cc3F)ncnc2cc1OCC1CCN(C)CC1` [Vandetanib] gave a cell number of 65.4.
In the case of `CCCCCCCCCCCCCCCCCC(=O)O` [Octadecanoic acid], the cell number turned out to be 101.
Same read-out and setting: then `CC=CCC=CCCC(=O)C1OC1C(N)=O` (stereo not drawn) [Cerulenin], with 91.5; and `O=c1cc(-c2ccccc2)oc2cc(O)c(O)cc12` [6,7-Dihydroxyflavone], with 96.3; and `CCCCCCCCCCCCCCCCCCCCCCCC(=O)O` [Tetracosanoic acid], with 104.
On the same count and under the same terms, then `NS(=O)(=O)c1cc2c(cc1Cl)NCNS2(=O)=O` [Hydrochlorothiazide], with 107; and `CC12CC3CC(C)(C1)CC(N)(C3)C2.Cl` [Memantine hydrochloride], with 96.
On the same count and under the same terms, then `COc1ccc(OC)c2c(=S)c3ccccc3[nH]c12`, with 92.
The molecule `Oc1cc2c(cc1O)C(c1ccccc1)CNCC2` (racemic) yielded a cell number of 113.
Still for that read-out and setting: then `CSc1nc(N)c2ncn(C3OC(COP(=O)([O-])OP(=O)([O-])[O-])C(O)C3O)c2n1.[Na+].[Na+].[Na+]` (stereo not drawn) [2-Methylthioadenosine diphosphate trisodium], with 92.9; and `CCCCCCCCCCCC(CC1OC(=O)C1CCCCCC)OC(=O)C(CC(C)C)NC=O` (stereo not drawn) [Tetrahydrolipistatin], with 99.2; and `NC(=O)Nc1sc(-c2ccc(F)cc2)cc1C(N)=O` [IKK-2 Inhibitor IV], with 103.
Same read-out and setting: then `COc1ccc(C(=O)Nc2sc3c(c2C(N)=O)CCCC3)cc1OC`, with 109.
The molecule `COc1ccc(CC2c3cc(OC)c(OC)cc3CC[N+]2(C)CCC(=O)OCCCCCOC(=O)CC[N+]2(C)CCc3cc(OC)c(OC)cc3C2Cc2ccc(OC)c(OC)c2)cc1OC.O=S(=O)([O-])c1ccccc1.O=S(=O)([O-])c1ccccc1` (stereo not drawn) [Atracurium besylate] had a cell number of 103.
Same read-out and setting: the result for `CCCCCC=CCC=CCC=CC=CC(O)CCCC(=O)O` (racemic) reads 93; that for `Cc1cccc(C(=O)NCN2CCN(c3ccccc3C#N)CC2)c1.O=C(O)C=CC(=O)O` [PD 168,077 maleate], 107.
Still for that read-out and setting: the result for `O=C1NC(=O)C(c2cn(CCCn3ccnc3)c3ccccc23)=C1Nc1ccccc1` [PKCb Inhibitor] reads 113; that for `Cc1ncc([N+](=O)[O-])n1CCO` [Metronidazole], 104.
Same read-out and setting: the result for `COc1ccccc1N1CCN(CC(O)COc2cccc3ccccc23)CC1.Cl.Cl` (stereo not drawn) [Naftopidil dihydrochloride] reads 106.
As to `Nc1nc(Cl)nc2c1ncn2C1OC(COP(=O)([O-])OP(=O)([O-])OP(=O)([O-])[O-])C(O)C1O.[Na+].[Na+].[Na+].[Na+]` (stereo not drawn) [2-Chloroadenosine triphosphate tetrasodium], the cell number was found to be 99.
Still for that read-out and setting: the result for `Nc1ccc(O)c(C(=O)O)c1` [5-Aminosalicylic acid] reads 103; that for `Cc1cc(F)c(Nc2ncnc3cc(OCc4ccccc4)ccc23)cc1O.Cl`, 105.
As for `OCC1OC(n2cnc3c(NC4CCCCC4)ncnc32)C(O)C1O` (stereo not drawn) [N6-Cyclohexyladenosine], the cell number was 105.
The same measure, in the same setting: the result for `O=C(Nc1ncc(-c2cc(C(F)F)nn2-c2c(Cl)cccc2Cl)s1)C1CC1` reads 9.11.
Regarding `CC(=O)Nc1ccc(NC(=S)NC(=O)c2ccc(C(C)(C)C)cc2)cc1` [p53 Activator (Tenovin-1)], the cell number was 91.1.
Same read-out and setting: the result for `COc1ccc(-c2ccc3c(N4CCOCC4)nc(N4CC(C)OC(C)C4)nc3n2)cc1CO` (stereo not drawn) reads 78.1; that for `C=CCc1ccccc1OCC(O)CNC(C)C.Cl` (stereo not drawn) [Alprenolol.HCl], 105; that for `O=C(O)CCc1nc(-c2ccccc2)c(-c2ccccc2)o1` [Oxaprozin], 101.
Still for that read-out and setting: the result for `CC(CS)C(=O)N1CCCC1C(=O)O` (stereo not drawn) [Captopril] reads 93.4 ± 4.1; that for `Cl.Cl.N=C(N)c1ccc(N)cc1` [4-Aminobenzamidine dihydrochloride], 102.
On the same count and under the same terms, the result for `Nc1ccc(C(=O)O)c(O)c1` [4-Aminosalicylic acid] reads 98.2; that for `Cl.Oc1ccc(Nc2nc(-c3ccc(Cl)cc3)cs2)cc1` [Sphingosine Kinase Inhibitor], 75.1.
`CCCCCC=CCC=CCCCCCCCC(N)=O` [Linoleamide]: the cell number stood at 94.8.

Source of the values: the supplement of paper PMC7156485.
